Cruzain Triton – inhibitors of Trypanosoma cruzi cruzain with detergent; P25779; purified cruzain, Z-FR-AMC fluorescence, 0.01% Triton; Potency, µM, usual class: inhibitors; 200,000 compounds, 0.43% hits; AID 1478; also: nearly all actives have a fitted effect of over 40% in size
Target sequence (P25779 123-467 limits assumed): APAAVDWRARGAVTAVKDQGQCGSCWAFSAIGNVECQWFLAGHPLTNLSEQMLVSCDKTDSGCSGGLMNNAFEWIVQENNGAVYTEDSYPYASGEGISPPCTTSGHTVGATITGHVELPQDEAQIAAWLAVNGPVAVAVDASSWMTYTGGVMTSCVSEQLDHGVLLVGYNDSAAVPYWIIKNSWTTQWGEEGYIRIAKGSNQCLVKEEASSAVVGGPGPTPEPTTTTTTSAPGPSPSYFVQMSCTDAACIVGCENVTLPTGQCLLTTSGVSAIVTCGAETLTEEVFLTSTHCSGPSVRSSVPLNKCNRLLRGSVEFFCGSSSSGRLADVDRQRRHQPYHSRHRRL
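Z-FR-AMC hydrolysis (2 uM substrate) by cruzain (1.5 nM) monitored kinetically at ex 360/em 450 nm after 15 min room-temperature compound exposure; 0.01% Triton X-100, pH 5.5, 5 mM DTT.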
Cruzain inh noDet – blocks cruzain activity in detergent-free assay; purified cruzain, Z-FR-AMC fluorescence, no detergent; Potency, µM, usual class: inhibitors; 200,000 compounds, 2.3% hits; also: nearly all actives have a fitted effect of over 40% in size
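Detergent-free condition (0.00005% Triton X-100) in acetate buffer pH 5.5 with DTT. 1.5 nM enzyme and compound were pre-mixed 15 min, then 2 uM Z-FR-AMC substrate added; reaction progress from fluorescence change between first and third reads (60 s).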
Each line names hits and unclear results; the compound was inactive in the other large screens. Rows were chosen to be rich in hits. Some 2.4% of all compounds tested hit in one or more screens of this group. Calls follow the shape of the dose curve; as a rule, active = well fitted curve in the direction sought with a large enough effect; inconclusive = small, poorly fitted or top-dose-only effect, or another doubt; inactive = no such curve, though single readings can be large; an effect the other way counts as inactive or inconclusive.

COc1ccccc1NC(=O)c1cc(S(=O)(=O)N2CCN(c3ccccc3Cl)CC2)ccc1F	Cruzain inh noDet 10µM
COc1ccc(NC(=O)CC2C(=O)N(c3cccc(OC)c3)C(=O)N2CCc2cccs2)cc1 (configuration not stated)	none
CC1CCN(C(=O)Cn2c(=O)n(Cc3ccc4c(c3)OCO4)c(=O)c3ccccc32)CC1	none
Cc1cc(C)c2c(=O)cc(CSc3nnc(-c4ccccc4)n3C)[nH]c2c1	none
COc1ccc(C2=NN(CC(=O)NCCc3ccc(OC)c(OC)c3)C(=O)CC2)cc1	none
COc1ccc(/C=N/NC(=O)c2ccco2)cc1Cn1nc(C)cc1C	none
Cc1cc(-c2csc(NC(=O)c3ccc(S(=O)(=O)N(C)C)cc3)n2)c(C)n1-c1ccccc1	Cruzain inh noDet 15.8µM
O=C(c1ccccc1)c1ccc2nc(-c3ccc(NC(=O)c4ccccc4Br)cc3)[nH]c2c1	none
Cn1c(CCNC(=O)C(C)(C)C)nc2ccccc21	none
CC(C)Oc1ccc(CNC(=O)c2ccc3c(c2)N(Cc2ccc(F)cc2)CCS3)cc1	none
Cc1ccc(S(=O)(=O)c2cc(OC(=O)c3ccco3)ccc2OC(=O)c2ccco2)cc1	none
COc1cc2[nH]c(=O)n(CCCC(=O)N3CC=C(c4ccccc4)CC3)c(=O)c2cc1OC	Cruzain inh noDet inconclusive
Nc1cccc(N)c1	Cruzain Triton 11.2µM, Cruzain inh noDet inconclusive
Cc1cc(C(=O)NCC(=O)OCC(=O)N2CCCCCC2)ccc1[N+](=O)[O-]	Cruzain Triton 14µM, Cruzain inh noDet 16µM
Cc1ccc(NC(=O)C2CCC(CNS(=O)(=O)c3cccc4nsnc34)CC2)c(Cl)c1 (configuration not stated)	none
O=C(Cn1cc(SCc2ccc(F)cc2)c2ccccc21)N1CCCCCC1	none
Cc1ccc2c(c1)C(c1ccc(F)cc1)N(C(=O)c1ccc(OC(C)C)cc1)CC(=O)N2 (configuration not stated)	none
COc1ccc(CCNC(=O)C2CCN(Cc3nc(-c4ccc(OC)c(OC)c4)oc3C)CC2)cc1OC	none
COc1ccc(CNC(=O)c2cnc3ccc(C)cn3c2=O)cc1	none
Cc1ccc(C(=O)OCC(=O)c2c[nH]c3ccccc23)cc1	Cruzain inh noDet inconclusive
COc1ccc(-c2nn(-c3ccccc3)cc2/C=C2/SC(=S)N(Cc3ccco3)C2=O)c(C)c1	Cruzain inh noDet 3.2µM
CC1(C)Cc2c(C#N)c(SCC(=O)c3ccccc3)nc(N3CCOCC3)c2CS1	Cruzain inh noDet 25µM
Cc1ccc2nc(NC(=O)c3ccc(-c4nc5ccccc5s4)s3)sc2c1	Cruzain inh noDet 3.98µM
Fc1ccc2[nH]c(-c3cccs3)cc2c1	none
O=C(CCN1CCOCC1)c1ccc2c(c1)OCCO2	none
O=S(=O)(CCC(F)=C(F)F)c1nnnn1C1CCCCC1	none
Clc1ccc2[nH]c3c(NCC4CCCO4)ncnc3c2c1 (configuration not stated)	Cruzain Triton inconclusive, Cruzain inh noDet 20µM
Cc1cc(C(=O)CSc2nnc(-c3cccs3)o2)c(C)n1-c1ccccc1	Cruzain inh noDet 25µM
CCOC(=O)c1c(C2COc3ccccc3O2)csc1NC(=O)c1ccccc1 (configuration not stated)	Cruzain inh noDet 25µM
COc1ccc(C(=O)/C=C/c2ccc(N3CCCCC3)c([N+](=O)[O-])c2)cc1	none
Cc1ccccc1OCc1nnc(SCC(=O)Nc2ccc3nc(SCC(=O)Nc4ccccc4)sc3c2)n1C	Cruzain inh noDet 25.1µM
CCOc1ccc2nc(/N=C/c3nc(-c4ccc(Br)cc4)oc3O)sc2c1	Cruzain inh noDet 7.9µM
COc1ccccc1CNC(=O)c1cc2c(=O)n(Cc3cccs3)ccc2nc1C	Cruzain inh noDet inconclusive
N/C(Cc1ccc(Cl)cc1)=N\OC(=O)c1cccc2ccccc12	none
O=C(CN1C(=O)C2CC=CCC2C1=O)Nc1nnc(SCc2c(Cl)cccc2Cl)s1 (configuration not stated)	Cruzain inh noDet 16µM
C[Si](C)(C/C=C/CC[C@H](O)C1=CCCCC1=O)c1ccccc1	none
Cc1ccc(C)c(CN2C(=O)C3(c4ccccc42)N(c2cccc(C(F)(F)F)c2)C(=O)CS3(=O)=O)c1 (configuration not stated)	Cruzain inh noDet 1.3µM
O=C(Nc1ccccc1-c1nnn(CC(=O)N2CCCc3ccccc32)n1)c1ccco1	Cruzain inh noDet inconclusive
COc1ccc(Nc2oc(COc3ccc(OC)cc3)nc2C#N)cc1	none
CCCOc1ccc(NC(=O)CC2C(=O)N(c3cccc(OC)c3)C(=O)N2Cc2cccs2)cc1 (configuration not stated)	none
COc1ccc(-c2ccc(NS(=O)(=O)c3ccc(C(C)=O)cc3)cc2)nn1	none
CC(C)NC(=O)COC(=O)CNC(=O)c1cc(Cl)cc([N+](=O)[O-])c1	Cruzain Triton 7.94µM, Cruzain inh noDet 7.94µM
CCOc1ccc(CNC(=O)c2ccc3c(c2)nc2n3CCC(C)C2)cc1OC (configuration not stated)	none
CCc1ccccc1NC(=O)c1cc(-c2ccc(OC)cc2)on1	none
Cc1cccc(C(=O)NC(NC(=S)Nc2ccc(S(N)(=O)=O)cc2)C(Cl)(Cl)Cl)c1 (configuration not stated)	Cruzain Triton 13µM, Cruzain inh noDet 25µM
COc1ccccc1NC(=O)c1c(NC(=O)c2ccco2)sc2c1CCC2	Cruzain inh noDet 7.9µM
CCCCCn1c(=O)[nH]c2cc(C(=O)N3CCN(c4cccc(C(F)(F)F)c4)CC3)ccc2c1=O	none
CCOC(=O)c1ccccc1NC(=O)c1cc2c(s1)-c1ccccc1SC2	Cruzain inh noDet 7.9µM
O=C(CSc1nc2c([nH]c3ccccc32)c(=O)n1-c1ccccc1)Nc1ccc2c(c1)OCCO2	Cruzain inh noDet 25.1µM
COC(=O)C1=NN(c2ccccc2)C2(S1)SC(C(C)=O)=C(C)N2c1ccccc1 (configuration not stated)	none
COc1cc([C@H]2c3[nH]c4ccccc4c3C[C@H]3C(=O)N4[C@@H](c5cc(OC)c(OC)c(OC)c5)c5[nH]c6ccccc6c5C[C@H]4C(=O)N23)cc(OC)c1OC	none
O=C1CSC2(C(=O)N(Cc3ccccc3F)c3ccccc32)N1c1ccc(F)cc1 (configuration not stated)	none
COC(=O)N/N=C\c1ccc(-c2cc(Cl)c(Cl)cc2Cl)o1	Cruzain inh noDet inconclusive
CCOC(=O)C1=C(CN2CCN(c3cc(C)ccc3C)CC2)NC(=O)NC1c1ccc(Cl)cc1 (configuration not stated)	none
Cc1cc2cc(CNC(=O)Nc3cccc(Cl)c3)ccc2n1C	Cruzain inh noDet 13µM
S=C(Nc1ccccc1)Nc1nc2ccccc2n1CCOc1ccc(Br)cc1	Cruzain inh noDet 7.94µM
CCCn1c2ccccc2c2nnc(SC(CC)C(=O)Nc3cc(C)on3)nc21 (configuration not stated)	none
COC(=O)c1ccccc1NS(=O)(=O)c1cc2c(cc1C)N(C)CCO2	none
COc1cc(Cl)c(C)cc1NC(=O)Cn1cc(S(=O)(=O)N2CCN(c3ccccc3F)CC2)c2ccccc2c1=O	none
COc1ccc(C(=O)N/N=C/c2sc3ccccc3c2O)cc1	none
O=C1[C@@H]2Cc3c([nH]c4ccccc34)[C@@H](c3ccccc3)N2C(=O)[C@@H]2Cc3c([nH]c4ccccc34)[C@@H](c3ccccc3)N12	Cruzain inh noDet 10µM
OC[C@H]1NC[C@H](O)[C@@H](O)[C@H]1O	none
O=C(N/N=C/c1ccc(Br)s1)c1cccc([N+](=O)[O-])c1	Cruzain inh noDet 20µM
COc1ccc(OCc2ccc(-c3nc(C#N)c(N4CCC(C)CC4)o3)o2)cc1	Cruzain inh noDet inconclusive
CCS(=O)(=O)N1Cc2ccccc2CC1C(=O)Nc1nccs1 (configuration not stated)	none
CCCCOc1ccc(-c2nc(/C=N/c3nccs3)c(O)o2)cc1	Cruzain inh noDet inconclusive
O=C(NC(=S)Nn1cnc2c(cnn2-c2ccccc2)c1=O)c1ccc(Oc2ccccc2)cc1	Cruzain inh noDet 25.1µM
CCOC(=O)c1c(C2COc3ccccc3O2)csc1N (configuration not stated)	none
CN1Cc2c(N3CCOCC3)nc(SCc3ccccc3)c(C#N)c2CC1(C)C	none
